Most compounds without a hit are left out; they make up all but 0.5% or so of the library.
EPAC2 antag = qHTS for Antagonist of cAMP-regulated guanine nucleotide exchange factor 2 (EPAC2): primary screen | Rap guanine nucleotide exchange factor 4 (Homo sapiens), Q8WZA2 | EPAC2 GEF exchange of Rap1B-BODIPY-GDP, fluorescence | Potency, µM (doses to about 114 µM), hits mostly inhibitors | 360,000 tested, 0.18% active | AID 720708, 2013; note: nearly all actives have a fitted effect of over 45% in size
EPAC2 agonist = qHTS for Agonist of cAMP-regulated guanine nucleotide exchange factor 4 (EPAC2): primary screen; Potency, µM (highest dose often 154 µM), usual class: activators; 360,000 tested, 0.079% active; AID 720711, 2013; EPAC2 activation, biochemical qHTS; response scale: 100% = 6.5 mM cAMP response; note: nearly all actives have a fitted effect of over 50% in size
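qHTS, titration series. 100 nM EPAC2 / 250 nM Rap1B-BODIPY-GDP / 50 uM GDP; RT; ex 480/em 540 nm, 5-min reads to 30 min. Norm. to 6.5 mM cAMP = activation.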
PTHR1 ag = qHTS for PTHR1 Agonists: Primary Screen. Parathyroid hormone/parathyroid hormone-related peptide receptor (Homo sapiens), Q03431. HEK293 GP2 PTHR1 cells, GloSensor cAMP luminescence, 1 h. Potency, µM (series often up to 115 µM), hits mostly activators. 410,000 tested, 0.075% active; note: nearly all actives have a fitted effect of over 55% in size
Target sequence (Q03431 whole entry, looked up): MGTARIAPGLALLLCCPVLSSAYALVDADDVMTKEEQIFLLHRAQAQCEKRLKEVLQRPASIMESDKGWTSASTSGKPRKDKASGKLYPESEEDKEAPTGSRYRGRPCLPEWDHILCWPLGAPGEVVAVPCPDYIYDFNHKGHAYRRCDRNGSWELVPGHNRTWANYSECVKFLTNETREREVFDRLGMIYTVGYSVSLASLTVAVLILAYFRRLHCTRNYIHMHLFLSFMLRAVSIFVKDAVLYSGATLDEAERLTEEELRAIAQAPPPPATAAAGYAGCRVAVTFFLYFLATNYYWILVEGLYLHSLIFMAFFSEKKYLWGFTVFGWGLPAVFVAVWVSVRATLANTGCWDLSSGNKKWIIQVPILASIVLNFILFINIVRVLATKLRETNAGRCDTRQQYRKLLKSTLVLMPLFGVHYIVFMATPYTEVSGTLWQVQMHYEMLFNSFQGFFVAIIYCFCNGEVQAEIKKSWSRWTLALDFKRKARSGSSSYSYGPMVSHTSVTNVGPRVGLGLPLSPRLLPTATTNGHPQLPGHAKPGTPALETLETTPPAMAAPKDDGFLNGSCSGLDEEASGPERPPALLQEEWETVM
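HEK-293-derived GP2 cells expressing PTHR1 and a GloSensor cAMP reporter, 3,000/well, plated overnight, given luciferin plus IBMX (each 0.5 mM as added) for 1 h at 37 °C, then compound for 1 h at 37 °C. Luminescence was read after 15 min at room temperature.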
EPAC1 antagonist = qHTS for Antagonist of cAMP-regulated guanine nucleotide exchange factor 3 (EPAC1): primary screen | Rap guanine nucleotide exchange factor 3 (Homo sapiens), O95398 | EPAC1 GEF assay, Rap1b-BODIPY-GDP exchange fluorescence | Potency, µM (highest dose often 115 µM), hits mostly inhibitors | 360,000 tested, 0.14% active; note: nearly all actives have a fitted effect of over 50% in size
EPAC1 agonist = qHTS for Agonist of cAMP-regulated guanine nucleotide exchange factor 3 (EPAC1): primary screen | Potency, µM (titrated, usually from 154 µM), most hits filed as activators | Rap guanine nucleotide exchange factor 3 (Homo sapiens), O95398 | 360,000 tested, 0.073% active | AID 720707, 2013 | EPAC1 agonist qHTS, biochemical assay; response scale: 100% = response to 6.5 mM cAMP; note: nearly all actives have a fitted effect of over 60% in size
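Normalized to 6.5 mM cAMP, activity reflects EPAC1-catalysed release of BODIPY-GDP from Rap1B, followed kinetically over 30 min at 480 nm excitation, 540 nm emission. Reaction contained 100 nM EPAC1, 250 nM Rap1B-BODIPY-GDP, 50 uM GDP.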
TSHR antag = Antagonists of the Thyroid Stimulating Hormone Receptor: HTS campaign | Thyrotropin receptor (Homo sapiens), P16473 | TSHR-expressing cells, TSH-stimulated cAMP HTRF, 2 h; stronger effect = lower value | activity change, negative = inhibition, % at 11.5 µM | 330,000 tested, 0.2% active;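 active = activity change below a set negative limit, meaning inhibition stronger than a set level, cut at about -70% in these data; inconclusive = activity change between two set negative limits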
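Inhibition of cAMP made by TSHR-expressing cells under TSH stimulation (4nM final, EC80; 2 h, 37 deg C) is quantified with a one-step lysis HTRF kit, anti-cAMP cryptate versus cAMP-d2.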
Numbers stand for hits; - = inactive; ? = inconclusive; . = no result shown. Unless noted, calls come from the whole dose curve; as a rule, active = well fitted curve in the direction sought with a large enough effect; inconclusive = small, poorly fitted or top-dose-only effect, or another doubt; inactive = no such curve, though single readings can be large; an effect the other way counts as inactive or inconclusive.

SMILES	EPAC2 antag	EPAC2 agonist	PTHR1 ag	EPAC1 antagonist	EPAC1 agonist	TSHR antag
Cn1c(O)c(/C=N/NC(=O)c2ccncc2)c(=O)n(C)c1=S	-	-	-	-	-	-
CCN(CC)c1ccc(N=Cc2c(O)n(-c3cc(OC)ccc3OC)c(=O)[nH]c2=O)cc1	-	79.4µM	-	-	?	-
Cc1nc2c(=O)n(C)c(=O)nc-2n(C)n1	?	?	-	100µM	-	-
Cc1cccc(NC(=O)c2ncn3c2C(=O)NC[C@H]3C)c1	-	-	-	-	-	.
Nc1ccc(C2(c3ccc(N)cc3)c3ccccc3-c3ccccc32)cc1	-	-	-	-	-	-102.5
CNc1ccc2oc(C[C@H]3O[C@@]4(CC[C@H]3C)O[C@H]([C@H](C)C(=O)c3ccc[nH]3)[C@H](C)C[C@H]4C)nc2c1C(=O)O	-	-	-	?	-	-90.0
COC(=O)C1=C(c2ccc(-c3ccccc3)c(F)c2)C[C@@H]2CC[C@H]1N2C(=O)NCCOc1ccccc1	-	-	-	-	-	-89.1
O=[N+]([O-])c1ccc(N(CCO)CCO)c2c1no[n+]2[O-]	?	-	-	56.2µM	-	.
CCOC(=O)c1cc(-c2ccccc2)n(CCCC(=O)Nc2ccc(C)c(C)c2)c1C	.	.	-	.	.	.
CC(=O)O[C@H]1[C@H]2O[C@]23[C@@H]2CC[C@]4(O)C[C@@H](O)CC[C@]4(C)C2CC[C@]3(C)[C@H]1c1ccc(=O)oc1 (some centres undefined)	-	-	-	-	-	-79.3
CN1CCN(c2ccc(S(C)(=O)=O)cc2[N+](=O)[O-])CC1	-	-	-	-	-	-
COCCCn1c(N)c(C(=O)OCCOC)c2nc3ccccc3nc21	-	-	-	-	-	-
C[C@]12CC[C@H](O)C[C@H]1CC[C@@H]1[C@@H]2CC[C@]2(C)[C@@H](C3=CC(=O)OC3)CC[C@]12O	-	-	-	-	-	-78.1
CCCOc1ccc(C(=O)Nc2ccc(-c3cc4ccccc4oc3=O)c(C)c2)cc1	.	.	-	.	.	.
CCn1c(O)c(/C=N/NC(=O)c2ccncc2)c(=O)n(CC)c1=S	-	?	-	-	56.2µM	-
COc1ccc(S(=O)(=O)NCCc2sc3nc(-c4ccc(C)cc4)nn3c2C)cc1F	.	.	-	.	.	.
CCOCCCNC(=O)c1c[nH]c2ccc(S(=O)(=O)N(C)c3ccc(Cl)cc3F)cc2c1=O	.	.	-	.	.	.
CN1C(=O)C(Cc2ccsc2)C(=O)N(C)C1=O	-	-	28.2µM	-	-	-
Cc1ccccc1-[n+]1c(-c2ccccc2)cc(-c2ccccc2)cc1-c1ccccc1	-	-	-	-	-	-74.8
COc1ccc(CNC(=O)Cn2c(=O)nc(-c3ccccc3F)c3cc(Cl)ccc32)cc1	.	.	-	.	.	.
NC(Cc1ccc(C(F)(F)F)cc1)c1csc(Nc2nncc3ccccc23)n1 (centres undefined)	-	-	-	-	-	.
C[C@]12CC[C@H](O)C[C@H]1CC[C@@H]1[C@@H]2C[C@@H](O)[C@]2(C)[C@@H](C3=CC(=O)OC3)CC[C@]12O	-	-	-	-	-	-75.3
CCC(C)/C=C(C)/C=C/C1=CC2=C(Cl)C(=O)C(C)(OC(C)=O)C(=O)C2=CO1 (centres undefined)	-	-	-	?	-	-
Cc1ncc(CO)c2c1Oc1nc(-c3ccccc3Cl)nc(SCc3ccccc3F)c1C2	.	.	-	.	.	.
COC(=O)c1cn(C(=O)c2cccc3ccccc23)c2ccccc12	8.91µM	-	-	-	-	-
O=P(Nc1cccnc1)(Oc1ccccc1Cl)Oc1ccccc1Cl	56.2µM	-	-	-	-	-

High-throughput results (PubChem BioAssay)
